The list is not random: actives were taken first. Their share in the collection is about 1.1%.
Eya2 inh: qHTS Assay for Inhibitors of the Phosphatase Activity of Eya2 | Protein phosphatase EYA2 (Homo sapiens), O00167 | recombinant Eya2, OMFP fluorescence dephosphorylation (OMFP is methylfluorescein phosphate) | Potency, µM (top dose mostly 76.9 µM), without a hit: at the highest dose activity, negative = inhibition, hits mostly inhibitors | 0.006% of 330,000 active | AID 488837, 2010; also: % is scaled to controls: 0 for no effect and ±100 for the full control effect
Target sequence (O00167 whole entry, looked up): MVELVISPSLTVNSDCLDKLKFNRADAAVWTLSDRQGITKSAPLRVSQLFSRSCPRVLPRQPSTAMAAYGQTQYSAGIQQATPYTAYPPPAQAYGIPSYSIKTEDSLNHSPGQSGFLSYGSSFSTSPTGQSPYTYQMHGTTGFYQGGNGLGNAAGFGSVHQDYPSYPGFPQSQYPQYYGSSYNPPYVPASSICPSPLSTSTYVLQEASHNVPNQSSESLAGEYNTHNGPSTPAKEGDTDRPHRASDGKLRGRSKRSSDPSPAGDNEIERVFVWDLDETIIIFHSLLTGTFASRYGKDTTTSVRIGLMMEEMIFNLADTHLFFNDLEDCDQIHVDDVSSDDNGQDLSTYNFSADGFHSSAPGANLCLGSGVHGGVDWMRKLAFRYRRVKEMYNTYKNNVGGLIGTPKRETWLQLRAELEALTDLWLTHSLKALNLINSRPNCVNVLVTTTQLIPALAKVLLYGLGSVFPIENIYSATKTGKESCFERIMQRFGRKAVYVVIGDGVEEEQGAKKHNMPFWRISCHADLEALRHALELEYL
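Eya2 (0.2 uM) preincubated 10 min at ambient with compound, then OMFP substrate added at 50 uM; 10 min reaction in 50 mM HEPES pH 7.5, 50 mM NaCl, 5 uM MgCl2, 0.05% BSA, 1 mM DTT. Fluorescence read at Ex 485/Em 525 nm.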
PTAP TSG101 blk: qHTS Assay for Iinhibitors of HIV-1 Budding by Blocking the Interaction of PTAP/TSG101. Fluorescence polarization, FITC-PTAP peptide / Tsg101 binding. Tumor susceptibility gene 101 protein (Homo sapiens), Q99816. 340,000 tested, under 10 active. Potency, µM (doses to about 115 µM), without a hit: at the highest dose activity change, negative = inhibition, most hits filed as inhibitors. AID 493005, 2010; active = well fitted inhibition curve with a large enough effect in the main read-out, with a control signal flat, not every such curve was filed as active; inconclusive = small, poorly fitted or top-dose-only effect, or effect the other way, or a change in a side signal; inactive = no such curve, though single readings can be large or run the other way; also: % of control where 0% means no effect
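Fluorescence polarization binding of Tsg101 binding domain (10 uM final) to FITC-labeled PTAP peptide (50 nM final) in HEPES pH 7.5 buffer with NaCl, Tween 20, EDTA, TCEP. Compounds added before peptide; binding 20 min at RT.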
12-LOX inh: Primary qHTS assay for inhibitors of human arachidonate 12S-lipoxygenase (ALOX12): Round 2; Polyunsaturated fatty acid lipoxygenase ALOX12 (Homo sapiens), P18054; purified 12hLO, xylenol orange hydroperoxide absorbance; Potency, µM (highest dose often 108 µM), for the others: at the highest dose activity change, negative = inhibition, actives largely listed as inhibitors; 1.1% of 580,000 active; also: % is scaled to controls: 0 for no effect and ±100 for the full control effect
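Hydroperoxide product was detected by ferrous iron/xylenol orange as the 573 to 405 nm absorbance ratio. Arachidonic acid at 40 uM (final) was turned over for 30 min at room temperature by 150 nM human 12hLO, pH 7.0 Hepes buffer, after 15 min compound preincubation.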
USP2a block: qHTS Assay for Inhibitors of Ubiquitin-specific Protease USP2a Using CHOP2 as the Reporter; 0.01% of 330,000 active; Potency, µM (top dose mostly 38.3 µM), for the others: at the top dose activity change, negative = inhibition, hits mostly inhibitors; USP2 core, Ub-CHOP2 coupled fluorogenic reporter, 485/531; AID 463254, 2010;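 also: plate controls were DMSO wells for no effect and full inhibition by NEM control for full effect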
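USP2 core (10nM final) preincubated 30min RT with compound in 20mM Tris-HCl pH 8.0, 2mM CaCl2, 2mM beta-mercaptoethanol, 0.05% CHAPS; 25nM Ub-CHOP2 plus 25nM reporter substrate added, fluorescence (Ex485/Em531) read after 60min.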
Starred values were filed as active, the others as inactive; u = inconclusive; x = no result given; [ ] = dose if it differs, or a comment. Unless noted, calls follow the shape of the dose curve; as a rule, active = well fitted curve in the direction sought with a large enough effect; inconclusive = small, poorly fitted or top-dose-only effect, or another doubt; inactive = no such curve, though single readings can be large; an effect the other way counts as inactive or inconclusive. Potency is read from the fitted curve at half-maximal effect.

SMILES | Eya2 inh | PTAP TSG101 blk | 12-LOX inh | USP2a block
Cc1cc(C)cc(C(=O)NC(=S)Nc2ccc(Cc3ccncc3)cc2)c1 | -12.8% | -4.1% | 44.7µM* | 0.2%
Cc1cccc2sc(NNC(=O)c3cc(=O)c4ccccc4o3)nc12 | -3.6% | -3.7% | 31.6µM* | 0.0%
O=[N+]([O-])c1ccc(NC(=S)NCCc2ccc(Cl)cc2)cc1 | 0.1% | -0.2% | u | -6.4%
COc1cc(OC)cc(C(=O)NC(=S)Nc2ccc3c4c(cccc24)CC3)c1 | 15.5% | -0.3% | u | 0.7%
Cc1cc2nc3n(c(=O)c2n1CC(=O)Nc1ccc(Cl)cc1F)CCCCC3 | x | x | -17.7% | x
O=C(Nc1ccc(Oc2ccccc2)cc1)c1cc2n(n1)CC(c1ccc(Cl)cc1)OC2 (stereo unspecified) | x | x | 23.5% | x
CNC(=O)/C(C#N)=C\c1ccc(CNS(=O)(=O)c2ccc(Cl)cc2)o1 | 17.1% | -7.5% | 44.7µM* | -0.5%
C(=N\N=C\c1ccccc1)/c1ccccc1 | 8.1% | -0.9% | -6.7% | -2.1%
S=C(NCCCCCCNC(=S)Nc1cccc(Cl)c1)Nc1cccc(Cl)c1 | x | x | 15.8µM* | x
O=C(NCc1ccccc1)N1CC(Oc2cccc(-c3nc(-c4ccccc4)no3)c2)C1 | x | x | 8.8% | x
COc1ccccc1C(C)NC(=O)CN1CCN(c2ccc([N+](=O)[O-])c3cnccc23)CC1 (stereo unspecified) | x | x | 11.2µM* | x
C[N+]1(CCCCC[N+]2(C)CCCC2)CCCC1 | 2.3% | x | x | x
CCCN1CCCCC12Cc1ccccc1CN(C(=O)c1c(C)noc1C)C2 (stereo unspecified) | x | x | 11.0%[6.33 µM] | x
O=C(C1CC1)N(C1CCOCC1)C1CCN(S(=O)(=O)c2ccc(F)c(Cl)c2)CC1 | x | x | 13.9% | x
CCN1c2cc(C(=O)Nc3cccc(SC)c3)ccc2C(=O)N2CCCCC21 (stereo unspecified) | x | x | 7.1% | x
CCCCC/C=C/CC(=O)OC | x | x | 9.6%[176 µM] | x
O=S(=O)(Nc1ccc(O)c2ccccc12)c1cccs1 | 9.7% | 2.2% | 31.6µM* | 0.5%
O=[N+]([O-])c1ccc(CN2CCN(c3ccc4ccccc4n3)CC2)cc1 | -11.4% | -0.1% | 50.1µM* | -0.3%
CN(C)c1ccc(CN2CCC3(C2)C(=NC2CCCCC2)NC(=O)N3c2cc(F)cc(F)c2)cc1 (stereo unspecified) | x | x | 6.7%[6.33 µM] | x
COc1ccc(C2=Nc3ccccc3N(C(=O)c3ccc(C)cc3)C2C(=O)NCc2ccccc2)cc1 (stereo unspecified) | x | x | 3.55µM* | x
CCOC(=O)c1cc(-c2ccccn2)nc2c1c(C)nn2-c1ccc(C)cc1 | x | x | -1.9% | x
S=C(NCc1ccc(Cl)cc1)Nc1ccc(Br)cn1 | x | x | 4.47µM* | x
CCOC(=O)c1sc2nc(CSc3ccccc3)nc(N3CCC(C(N)=O)CC3)c2c1C | -8.5% | 3.3% | -23.5% | -7.7%
Cc1ccccc1NC(=S)NCCC(c1ccccc1)c1ccccc1 | u | -2.4% | 31.6µM* | 0.0%
Cc1ccccc1C(C)NC(=O)CN1CCN(c2ccc([N+](=O)[O-])c3cnccc23)CC1 (stereo unspecified) | x | x | -8.0% | x
SMILES | Eya2 inh | PTAP TSG101 blk | 12-LOX inh | USP2a block
CC1(COc2ccccc2)COc2ccc(C(=O)NCCc3ccccn3)cc2N1 (stereo unspecified) | x | x | 17.8µM* | x
COc1ccc([C@H]2N[C@]3(CCCN(Cc4cccn4C)C3=O)[C@H]3C(=O)N(Cc4ccccc4)C(=O)[C@@H]23)cc1 | x | x | -26.7% | x
Brc1ccc(-c2cc3ccccn3c2)cc1 | x | x | 14.1µM* | x
COC(=O)[C@H](CC(C)C)N(Cc1cn(CC2CCCCC2)nn1)S(=O)(=O)c1ccc(F)cc1Br | x | x | 10µM* | x
CCCN1C(=O)Cc2cc(C(=O)NC(C)c3ccc(OCC)cc3)ccc21 (stereo unspecified) | x | x | 48.0% | x
Cc1cccc(OCC(=O)N2CCCN(c3cc(-c4ccc(Cl)cc4)[nH]n3)CC2)c1 | x | x | 18.7% | x
O=[N+]([O-])c1cccc(NN=Nc2ccccc2)c1 | -11.0% | -5.5% | 15.8µM* | -1.7%
Cc1cc2c(cc1C)CSC(c1c(O)ccc3cc(Br)ccc13)SC2 | x | x | 0.794µM* | x
COc1ccc(-c2c(C)oc3cc(OS(=O)(=O)c4ccc(C)cc4)ccc3c2=O)cc1 | x | x | 3.8% | x
